Assay results taken from PubChem BioAssay (Tox21).
Unmarked numbers belong to inactive results. Calls come from the whole dose curve.

biological target: Thyrotropin-releasing hormone receptor (Homo sapiens) (UniProt P34981); experiment: qHTS assay to identify small molecule agonists of the thyrotropin-releasing hormone receptor (TRHR) signaling pathway (AID 1346891); conditions: TRHR-HEK293 calcium fluorescence, agonist mode; series mostly up to 57.6 µM; activation: at the top concentration;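 note: HEK293 cells expressing TRHR with calcium dye readout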
Source text: National Center for Advancing Translational Sciences [NCATS] NIH Chemical Genomics Center [NCGC] U.S. Environmental Protection Agency [EPA] National Institutes of Environmental Health Sciences [NIEHS] National Toxicology Program [NTP] Assay overview: Thyrotropin-releasing hormone (TRH) receptor (TRHR) is a G-protein-coupled receptor which binds the tripeptide thyrotropin releasing hormone. TRHR is found in the brain and, when bound by TRH, acts (through phospholipase C) to increase intracellular inositol trisphosphate. It plays a crucial role in the anterior pituitary where it controls the synthesis and secretion of thyroid stimulating hormone and prolactin. The TRHR-Hek293 assay is a cell-based assay, and it has the potential to screen G protein-coupled receptors. A compound/drug can either activate (agonist) or suppress (antagonist) GPCRs that can be monitored by levels of intracellular calcium. Using this assay, the Tox21 10K compound library was screened to identify potential TRHR agonists.
Assay Protocol Summary: The TRHR-Hek293 cells were dispensed at 1500cells/4uL/well in 1536-well black-clear bottom plates using a Multidrop dispenser. After the assay plates were incubated at a 37 C/5% CO2 incubator for 18 hours, 4 uL of Dye-Loading Solution was added to each well. The plates were incubated at 37 C for 2 hours. For agonist mode, 23 nL of compounds dissolved in DMSO, positive controls or DMSO only was transferred to the assay plate by a pin tool. The fluorescence intensity in the plates was measured using FDSS 7000EX kinetic plate reader for 3 min at 1 sec intervals. Each test compound was measured at 15 concentrations and in triplicates.
% is set by controls: 0 for no effect and ±100 for the full control effect.

Sequence of Thyrotropin-releasing hormone receptor (Homo sapiens) (P34981 whole entry, looked up): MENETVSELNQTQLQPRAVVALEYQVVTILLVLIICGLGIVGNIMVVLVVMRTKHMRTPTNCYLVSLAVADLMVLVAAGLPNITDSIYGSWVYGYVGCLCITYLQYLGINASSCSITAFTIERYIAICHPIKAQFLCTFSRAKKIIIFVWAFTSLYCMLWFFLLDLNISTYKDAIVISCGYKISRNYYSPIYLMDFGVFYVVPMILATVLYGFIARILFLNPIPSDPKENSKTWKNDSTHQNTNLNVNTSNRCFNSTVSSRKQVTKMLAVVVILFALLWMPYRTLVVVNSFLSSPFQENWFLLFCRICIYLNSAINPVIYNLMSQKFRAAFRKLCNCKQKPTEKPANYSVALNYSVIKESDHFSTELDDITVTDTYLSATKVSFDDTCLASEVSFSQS

SMILES	activation
CCCO[Si](OCCC)(OCCC)OCCC	-0.954%
CCN(Cc1ccccc1)c1ccccc1	0.804%
O=[N+]([O-])c1cncn1CCN1CCOCC1	-0.568% [at 26.5 µM]
CC(C)(CCC(=O)O)C(=O)O	-0.118%
Cc1onc(-c2c(Cl)cccc2Cl)c1C(=O)Cl	-0.081% [at 26.5 µM]
C=C(C)C(=O)OCC(O)CO (stereo not given)	-1.05% [at 26.5 µM]
CCOC(=O)OC(C)OC1=C(C(=O)Nc2ccccn2)N(C)S(=O)(=O)c2ccccc21 (stereo not given)	-0.0095% [at 26.5 µM]
O=C(c1ccccc1)C1(O)CCCCC1	0.0273%
CC(C)CCCO	0.0373%
CCCCOC(=O)CCC(C)=O	-0.633%
CC(C)(N)C#N	0.283%
O=C1NC(=O)C2CC=CCC12 (stereo not given)	0.176%
CCO[Si](OCC)(OCC)c1ccccc1	-0.81%
Clc1cc(Cl)cc(Cl)c1	-0.0206%
CC(=O)c1ccccc1[N+](=O)[O-]	0.0336%
C=C(C)C(=O)OCC1CCCO1 (stereo not given)	0.0525%
C[C@@H]1C[C@H]2[C@@H]3C[C@H](F)C4=CC(=O)C(Cl)=C[C@]4(C)[C@@]3(F)[C@@H](O)C[C@]2(C)[C@@]1(O)C(=O)CO	0.654% [at 26.5 µM]
COc1c(N2CCNC(C)C2)c(F)cc2c(=O)c(C(=O)O)cn(C3CC3)c12 (stereo not given)	-0.062% [at 26.5 µM]
COC(=O)Nc1ccc(Cl)c(Cl)c1	0.76%
CCCCCCCCCCOc1cc2c(=O)c(C(=O)OCC)c[nH]c2cc1OCC	0.481% [at 5.23 µM]

SMILES	activation
CC[C@H]1OC(=O)[C@H](C)[C@@H](O[C@H]2C[C@@](C)(OC)[C@@H](O)[C@H](C)O2)[C@H](C)[C@@H](O[C@@H]2O[C@H](C)C[C@H](N(C)C)[C@H]2O)[C@](C)(OC)C[C@@H](C)C(=O)[C@H](C)[C@@H](O)[C@]1(C)O	0.141%
C[C@H]1C[C@H]2[C@@H]3CCC4=CC(=O)C=C[C@]4(C)[C@H]3C(=O)C[C@]2(C)[C@@]1(O)C(=O)CO	-0.284% [at 26.5 µM]
CCN[C@H]1C[C@H](C)S(=O)(=O)c2sc(S(N)(=O)=O)cc21	-0.183% [at 26.5 µM]
CC1(C)OC[C@@H](COC(=O)CCc2ccc(OC[C@@H](O)CNCCNC(=O)N3CCOCC3)cc2)O1	0.312% [at 26.5 µM]
CC(C(=O)O)c1cccc(Oc2ccccc2)c1 (stereo not given)	0.169% [at 26.5 µM]
Cc1ccc(C(=O)c2ccc(CC(=O)O)n2C)cc1	-0.258% [at 26.5 µM]
CCCCCC(C)N (stereo not given)	-0.448% [at 26.5 µM]
CO[Si](C)(OC)c1ccccc1	-0.141%
CC(=O)Oc1cccc(C)c1	-0.273% [at 26.5 µM]
CCN(C=O)CC	0.0475%
O=C(O)CNC(=O)c1ccccc1	0.218% [at 26.5 µM]
CN(C)[C@@H]1C(=O)C(C(=O)NCN2CCCC2)=C(O)[C@@]2(O)C(=O)C3=C(O)c4c(O)cccc4[C@@](C)(O)C3C[C@@H]12 (stereo not given in full)	-0.0378% [at 26.5 µM]
Nc1ccncc1N	-2.32% [at 26.5 µM]
[O-][n+]1cccc(CO)c1	-0.0086% [at 26.5 µM]
CC(C)CC(C)(N)C#N (stereo not given)	0.106%
O=S(=O)(O)c1cc(O)c(O)c(S(=O)(=O)O)c1	0.0682%
CN(C)CCCCCCN(C)C	0.0185%
CCNS(=O)(=O)c1ccc(C)cc1	-0.495%
CCC1C(=O)OCC1Cc1cncn1C (stereo not given)	2.6% [at 26.5 µM]
CC1(C)[C@@H]2CC[C@@]1(C)[C@H](O)C2	-0.992%
